hgDAF-12 ag – agonists of H. glycines DAF-12 nuclear receptor. HEK293 GAL4-hgDAF12 UAS-luciferase reporter, agonist luminescence; normalized to butyrate control. activation, % at 6.8 µM. 370,000 tested, 1.8% active. AID 687014;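 active means activation above a cutoff set at the mean of all screened compounds plus 3 SD, cut at about 10% in these data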;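 further: 0% = DMSO wells and 100% = sodium butyrate wells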
hcDAF12 agonist – activators of H. contortus DAF-12 nuclear receptor. HEK293 hcDAF-12 lit1-tk-luc reporter, luminescence; 0% DMSO, 100% Δ7-dafachronic acid. activation, % at 6.8 µM. 370,000 tested, 1.4% active. AID 652067;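 active means activation above the mean of all tested compounds plus 3 SD, cut at about 5.5% in these data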;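 further: 100% = response to 3 µM Δ7-dafachronic acid high control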
ssDAF-12 act – activators of S. stercoralis DAF-12 nuclear receptor; HEK293 ssDAF-12/GRIP1 lit1-tk-luc reporter, luminescence; % of 3 µM dafachronic acid response; activation, % at 6.8 µM; 370,000 tested, 1% active;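 active means activation above the mean over all tested compounds plus 3 SD, cut at about 0.9% in these data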;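 further: 0% = DMSO-only wells and 100% = 3 µM delta7-dafachronic acid wells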
FXN GAA850 act – increases GAA850 frataxin promoter reporter activity | HEK293 lucGAA850 FXN promoter luciferase reporter, 24 h; percent of 10 µM SAHA response | activation, % at 6 µM | 360,000 tested, 0.56% active;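 active means activation above the average of all compounds screened plus 3 SD, cutoff fixed separately per campaign, cut at about 7.5% in these data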;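 further: 0% = DMSO wells and 100% = 10 µM SAHA wells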
DAX1 inh-1 – blocks DAX1 repression of SF-1 activated StAR promoter | HEK293T StAR-luciferase reporter, SF-1/DAX-1 repression relief | inhibition, % at 6.8 µM | 370,000 tested, 1.1% active;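 active means inhibition above the mean over all tested compounds plus 3 SD, cut at about 3.6% in these data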;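 further: 0% = DAX-1 cells with DMSO and 100% = cells lacking DAX-1 with DMSO; higher inhibition means more luminescence from relief of DAX-1 repression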
DAX1 inh-2 – NR0B1 (DAX1) inhibition. P51843. HEK293 Gal4-DAX1 luciferase reporter, luminescence. inhibition, % at 6.75 µM. 340,000 tested, 0.99% active. AID 504766;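 active means inhibition above the mean over all tested compounds plus 3 SD, cut at about 4.2% in these data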;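 further: 0% = DAX1-transfected cells with DMSO and 100% = empty-vector control cells with DMSO; inhibition shows as a rise in luminescence from relieved DAX1 repression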
Target sequence (P51843 207-470 limits assumed): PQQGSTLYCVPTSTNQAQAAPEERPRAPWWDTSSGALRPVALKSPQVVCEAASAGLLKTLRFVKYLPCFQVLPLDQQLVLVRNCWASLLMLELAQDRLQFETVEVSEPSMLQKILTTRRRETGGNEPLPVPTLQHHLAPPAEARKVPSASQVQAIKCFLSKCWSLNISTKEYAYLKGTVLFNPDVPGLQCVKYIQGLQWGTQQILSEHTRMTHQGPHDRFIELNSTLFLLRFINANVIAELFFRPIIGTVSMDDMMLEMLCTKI
* = called active by the depositor; · = no result shown. This is a sample that favours compounds with a hit; in the whole collection about 4.5% have one here.

SMILES	hgDAF-12 ag	hcDAF12 agonist	ssDAF-12 act	FXN GAA850 act	DAX1 inh-1	DAX1 inh-2
CCn1c(COc2cccc3cccnc23)nnc1SCC(=O)OC	-2	0	-2	3	0	0
O=C(N/N=C/c1c(Cl)cccc1Cl)c1n[nH]c2c1CCCC2	8	-1	-2	6	1	-1
CC1=C(C(=O)N(C)C)CC(CC(=O)NCc2cccs2)C(=O)N1Cc1ccc(F)cc1 (stereo unspecified)	5	0	-1	·	2	·
Cc1cc(C(=O)N/N=C/c2cccnc2)n[nH]1	1	1	0	2	0	1
O=C(O)CCCCCNC(=O)C(=O)C1C(=O)Nc2ccccc21 (stereo unspecified)	0	4	1	2	0	0
CN(C)C(=O)c1ccc(N=Nc2c(O)c3ccccc3[nH]c2=O)cc1	5	4	0	2	-1	-1
CCOC(=O)C1=C(C)Nc2nc3ccccc3n2C1c1ccccc1 (stereo unspecified)	0	0	-1	-1	0	5.4*
Cn1c(/C(C#N)=C/c2ccc(O)cc2)nc2ccccc21	7	0	1.2*	3	1	5.5*
COC(=O)C(C(=O)OC)C(CC(=O)c1ccc(C)cc1)c1cc(OC)c(OC)c(OC)c1 (stereo unspecified)	-2	0	-2	4	0	0
Cc1c(CC(=O)NCCCC(=O)O)c(=O)oc2c(C)c3oc4c(c3cc12)CCCC4	0	-2	-1	1	0	4.9*
Cc1cccc(OCC(=O)Nc2cc(NC(=O)COc3cccc(C)c3C)cc(C(=O)O)c2)c1C	-1	1	-1	1	0	0
CN1CCSc2ccc(C(=O)NCc3ccccc3F)cc21	6	1	0	5	1	0
CCNC(=O)O/N=C(\C)c1sc(-c2ccc(Cl)cc2)nc1C	11*	5	0	2	2	2
Cc1nc2c(OCc3ccc(Cl)cc3)cccn2c1N(C)C(=O)CCC1CCCC1	10*	-1	-1	0	-1	·
Cc1ccc(-c2nc3sc4c(c3c(=O)n2N)CC(C)(C)OC4)cc1	3	-2	-1	0	1	-1
COc1ccc(C)cc1N(C(=O)COc1ccccc1)c1nc2ccccc2s1	5	6.2*	1	0	1	2
C/C(=N/NC(=O)CCCOc1ccc(Cl)cc1Cl)c1ccc(C)o1	0	-1	1.1*	0	-1	0
Cc1ccc(NC2=CC(=O)CC(c3ccco3)C2)c(N)c1 (stereo unspecified)	11*	4	1.6*	4	4	3
COC(=O)C1=C(NC(=O)c2ccc(C)cc2)CCS1	4	4	1.9*	1	1	0
Cc1ccc(C(=O)N2CCC(Oc3cccnc3)CC2)cc1	-5	-1	-1	·	0	·
Cc1nc2c([nH]c3ccccc32)c(=O)n1N	2	3	1.2*	4	0	·
O=Nc1c(-c2ccccc2)cc2ccccn12	3	-2	-1	0	-1	6.6*
Cc1cc(C)c2oc(-c3cccc(N)c3)nc2c1	10	3	0	4	1	3
Cc1nc2ccc(C(=O)Nc3ccccc3Cl)cc2s1	11*	1	-1	3	2	3
COc1ccc(-c2nnc(SCc3ccccc3F)o2)cc1OC	7	0	-1	7	1	1
SMILES	hgDAF-12 ag	hcDAF12 agonist	ssDAF-12 act	FXN GAA850 act	DAX1 inh-1	DAX1 inh-2
O=C(O)c1ccc(N/N=C/c2cccc(C(F)(F)F)c2)cc1	10	5	0	6	4.4*	4.7*
COCC(=O)OC/C(O)=C(\C#N)c1nc2ccccc2[nH]1	-4	-2	-2	7	-2	4.7*
COc1ccc(-c2nnc(SCC(=O)NC3CC3)o2)c(OC)c1	2	1	-1	4	4.3*	-1
Cc1ccc(-c2nc3cccnc3s2)cc1NS(=O)(=O)c1cccs1	5	6.1*	0	3	1	3
COc1ccc(C(=O)c2c[nH]c3ccccc23)cc1	11*	4	1	3	3	2
O=C(Nc1ccccc1)OCCOc1ccccc1	12*	2	-1	4	1	3
O=C(Nc1ccc(Cl)cc1)c1ccc2snnc2c1	11*	6.2*	-1	2	0	1
CCCCOc1ccc(-n2nc(C)cc2C)nn1	3	2	-1	5	2	4.7*
O=C(COc1ccc(Br)cc1Br)NC(=O)NC1CCCC1	7	5	0	4	4.0*	4
Cc1cc(N/N=C/c2ccco2)c2ccccc2n1	-1	-2	-1	1	0	0
CCOc1ccc(-c2ccc(SCC(=O)Nc3nnc(CC)s3)nn2)cc1	13*	2	0	7	3.7*	3
O=C(Nc1cc(S(=O)(=O)N2CCOCC2)ccc1N1CCOCC1)C1CCCO1 (stereo unspecified)	0	-1	-1	3	0	2
C/C(=N\NC(=O)C(=O)Nc1cc(C)ccc1C)c1ccncc1	0	-1	-2	2	0	-2
O=C(CSc1nnc(-c2ccncc2)o1)Nc1cccc(F)c1	4	-1	-1	2	1	1
Cn1c2c(c(=O)n(C)c1=O)C(c1ccccc1Cl)CC(=O)N2 (stereo unspecified)	-2	5.8*	-1	2	0	1
CN1CCN(Cc2coc3c(Cl)cc(Cl)cc3c2=O)CC1	-3	1	1.3*	1	0	0
OCCc1ccc(NCCc2cccs2)cc1	11*	5	-1	·	3	·
CCCc1nnc(NC(=O)c2cccc(OC)c2)s1	13*	1	0	6	4.0*	3
CS(=O)(=O)Nc1cccc(C2=NN(C(=O)CCCC(=O)O)C(c3cccs3)C2)c1 (stereo unspecified)	1	1	-1	0	0	0
COC(=O)c1cc(-c2ccc(C(C)=O)cc2)c(=O)n2c1CCC2	4	2	-1	·	0	·
Cc1ccsc1/C=N\NC(=O)c1ccc2c(c1)OCO2	10	4	-1	3	4.0*	2
Cc1cc2oc(C(=O)N(Cc3ccccc3)c3ccccn3)cc(=O)c2cc1Cl	-1	2	0	1	0	·
O=C1NC(=S)CN1c1ccccc1	0	-1	-1	-1	0	5.6*
CC(COc1cccc(OC(F)(F)F)c1)CN1CCC(C(O)(c2ccccc2)c2ccccc2)CC1 (stereo unspecified)	1	-1	-1	·	-1	·
COc1ccc(-c2noc(CCC(=O)N3CCC(c4cc(C)ccc4C)CC3)n2)cc1	4	-2	3.0*	1	0	0
O=C(COc1ccccc1CNCc1ccccc1)Nc1ccccc1	11*	0	-2	-5	3	2

Screening data from PubChem BioAssay.
